# Measurements published in PubChem BioAssay (NCATS).
# Values without a mark were called inactive. Inconclusive results are not listed. Entries that show only a call come without a potency. The source made the active and inactive calls. Unless noted, the call rests on the fitted dose curve; in most records, active means well fitted curve in the direction sought with a large enough effect; inconclusive means small, poorly fitted or top-dose-only effect, or another doubt; inactive means no such curve, though single readings can be large; an effect the other way counts as inactive or inconclusive.
# Legend:
# [1] = target: Lysosomal acid glucosylceramidase (Homo sapiens) (UniProt P04062); experiment: Glucocerebrosidase-p2 (AID 348; in the data active means potency below about 10 µM; further: potency means the concentration at half of the fitted maximal effect); conditions: purified GBA, blue fluorogenic substrate, 40 min
# Lysosomal acid glucosylceramidase (Homo sapiens), sequence (P04062 whole entry, looked up): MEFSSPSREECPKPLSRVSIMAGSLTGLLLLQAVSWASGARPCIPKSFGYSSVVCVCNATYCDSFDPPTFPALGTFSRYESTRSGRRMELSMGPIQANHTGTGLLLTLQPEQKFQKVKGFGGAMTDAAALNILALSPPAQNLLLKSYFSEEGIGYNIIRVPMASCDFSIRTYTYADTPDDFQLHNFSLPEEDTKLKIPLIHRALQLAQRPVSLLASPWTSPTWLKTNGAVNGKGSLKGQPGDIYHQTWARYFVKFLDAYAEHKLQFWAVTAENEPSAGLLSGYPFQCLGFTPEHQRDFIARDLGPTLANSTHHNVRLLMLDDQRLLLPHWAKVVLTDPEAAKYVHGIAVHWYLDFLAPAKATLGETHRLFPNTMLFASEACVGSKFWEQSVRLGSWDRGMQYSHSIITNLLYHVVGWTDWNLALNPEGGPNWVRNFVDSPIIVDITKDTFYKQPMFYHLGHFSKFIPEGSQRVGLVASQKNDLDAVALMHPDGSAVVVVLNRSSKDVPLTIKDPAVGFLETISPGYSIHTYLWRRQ
# Method in brief: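 Normal human glucocerebrosidase (0.2 nM) with blue fluorogenic substrate (80 uM final) in citrate/phosphate pH 5.9 with 10mM sodium taurocholate, 0.01% tween-20; 40 min RT, NaOH/glycine stop; fluorescence Ex 365/Em 440; AC50 from a titration from 0.6 nM upwards.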
# [2] = AP1 Signaling Pathway (AID 357; active means well fitted curve in either direction with a large enough effect, not every such curve was filed as active;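 further: ME-180 reporter cells stimulated with EGF at its EC50 level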); conditions: ME-180 AP-1-bla reporter, EGF-induced, beta-lactamase ratio, 5 h; at 7.69 µM (top of the series) unless noted
# Method in brief: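 Modulation of EGF-driven AP-1 transcription was assessed with a beta-lactamase reporter in ME-180 cells. Compound and EC50 EGF were co-incubated 5 hours at 37 °C before 2.5-hour CCF4 loading at room temperature and dual-emission reading.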
# [3] = target: Glucocorticoid receptor (Homo sapiens) (UniProt P04150); experiment: GR-GFP Redistribution (AID 450;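 active means compounds whose dose series gives a full or clear partial fitted curve of increased nuclear translocation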; further: potency means the concentration at half of the fitted maximal effect); conditions: U2OS GR-GFP nuclear translocation, laser cytometry, 2 h
# Glucocorticoid receptor (Homo sapiens), sequence (P04150 whole entry, looked up, the tested form may be a part): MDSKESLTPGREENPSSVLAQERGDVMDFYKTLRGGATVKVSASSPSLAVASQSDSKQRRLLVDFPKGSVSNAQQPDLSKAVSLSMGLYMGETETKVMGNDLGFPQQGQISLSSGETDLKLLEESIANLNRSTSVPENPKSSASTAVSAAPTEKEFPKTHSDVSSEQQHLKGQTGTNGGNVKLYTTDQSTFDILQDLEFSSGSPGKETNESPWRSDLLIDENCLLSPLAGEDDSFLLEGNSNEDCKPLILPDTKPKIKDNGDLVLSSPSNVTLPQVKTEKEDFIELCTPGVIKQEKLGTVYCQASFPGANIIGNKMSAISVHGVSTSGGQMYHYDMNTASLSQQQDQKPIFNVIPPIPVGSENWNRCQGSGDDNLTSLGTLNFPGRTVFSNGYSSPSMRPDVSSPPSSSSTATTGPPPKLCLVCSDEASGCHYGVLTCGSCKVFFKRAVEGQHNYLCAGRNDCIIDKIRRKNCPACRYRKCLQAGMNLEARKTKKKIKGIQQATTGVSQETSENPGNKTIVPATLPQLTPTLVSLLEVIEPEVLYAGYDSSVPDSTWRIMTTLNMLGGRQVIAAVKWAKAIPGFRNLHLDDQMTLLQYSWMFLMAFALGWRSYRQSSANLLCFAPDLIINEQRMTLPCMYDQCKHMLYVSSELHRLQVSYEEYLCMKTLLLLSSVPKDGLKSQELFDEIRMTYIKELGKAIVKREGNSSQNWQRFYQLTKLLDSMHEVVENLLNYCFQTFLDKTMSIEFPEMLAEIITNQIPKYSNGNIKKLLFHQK
# [4] = target: Glucocorticoid receptor (Homo sapiens) (UniProt P04150); experiment: GR-EFC Redistribution (AID 451; calls by dose curve; further: potency means the concentration at half of the fitted maximal effect); conditions: CHO-K1 GR-EFC translocation, beta-gal luminescence, 2 h
# Method in brief: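 CHO-K1 cells expressing nuclear EA and GR-ED fragments of b-gal; compounds titrated up to 46 uM final, 2 h at 37 C. GR nuclear translocation read as complemented b-gal luminescence after 1 h RT detection.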
# [5] = target: Mitogen-activated protein kinase 10 (Mus musculus) (UniProt Q61831); experiment: JNK3 AlphaScreen Assay (AID 530; active means well fitted curve in either direction with a large enough effect, not every such curve was filed as active;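 further: kinase came from lysate of stimulated human HepG2 cells; signal reports phosphorylation of biotinylated GST-cJun 1-79 at Ser73 with 10 µM ATP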); conditions: JNK3 lysate, c-Jun phosphorylation; series mostly up to 57.1 µM
# Method in brief: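 HepG2 lysate (IL-1b/TNFa pre-activated) + biotin-GST-cJun 1-79 + anti-pSer73 cJun; cpd titration, 15 min RT; ATP 10 uM start; Tris pH 7.6, MgCl2, DTT, vanadate; beads in EDTA buffer; AlphaScreen.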
# [6] = target: 3',5'-cyclic-AMP phosphodiesterase 4B (Homo sapiens) (UniProt Q07343); experiment: qHTS Assay for Inhibitors of PDE-IV (AID 607; active means well fitted activation curve with a large enough effect in the main read-out, with a control signal flat, not every such curve was filed as active); conditions: HEK293 ACTOne CNG channel cells, membrane potential fluorescence; series mostly up to 22.9 µM
# 3',5'-cyclic-AMP phosphodiesterase 4B (Homo sapiens), sequence (Q07343 whole entry, looked up): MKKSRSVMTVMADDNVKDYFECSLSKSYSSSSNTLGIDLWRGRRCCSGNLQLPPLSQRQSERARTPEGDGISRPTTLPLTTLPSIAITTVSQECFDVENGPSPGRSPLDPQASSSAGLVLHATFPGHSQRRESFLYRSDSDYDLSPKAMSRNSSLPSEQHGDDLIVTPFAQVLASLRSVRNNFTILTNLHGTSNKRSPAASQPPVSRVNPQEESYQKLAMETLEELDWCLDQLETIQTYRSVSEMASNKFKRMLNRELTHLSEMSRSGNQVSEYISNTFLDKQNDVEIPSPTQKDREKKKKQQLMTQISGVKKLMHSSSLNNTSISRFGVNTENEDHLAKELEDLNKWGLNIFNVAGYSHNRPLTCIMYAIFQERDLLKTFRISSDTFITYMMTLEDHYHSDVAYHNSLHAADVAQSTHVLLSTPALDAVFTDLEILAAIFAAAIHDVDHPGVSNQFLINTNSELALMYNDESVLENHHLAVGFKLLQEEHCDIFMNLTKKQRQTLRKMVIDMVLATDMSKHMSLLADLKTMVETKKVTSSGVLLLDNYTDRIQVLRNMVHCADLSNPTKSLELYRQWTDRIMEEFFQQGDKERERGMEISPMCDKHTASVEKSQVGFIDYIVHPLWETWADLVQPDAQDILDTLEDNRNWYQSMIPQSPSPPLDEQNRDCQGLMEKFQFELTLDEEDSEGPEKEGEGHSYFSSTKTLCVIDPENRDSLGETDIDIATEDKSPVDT
# Method in brief: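 Live HEK293 cells with a modified cyclic nucleotide-gated (CNG) channel report intracellular cAMP via membrane-potential dye fluorescence (ex 535/em 590 nm). Endogenous PDE-IV was targeted. Compounds were tested at up to 22.9 uM final; RO 20-1724 100 uM served as control.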
# [7] = target: Dual specificity protein kinase CLK4 (Homo sapiens) (UniProt Q9HAZ1); experiment: qHTS Assay for Inhibitors of CDC-like Kinase 4 (ADP-FP Assay) (AID 1795); conditions: Transcreener ADP fluorescence polarization; series mostly up to 50 µM; further: nearly all actives have a fitted effect of over 60% in size; further: potency means the concentration at half of the fitted maximal effect;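 on activity change, negative = inhibition: recombinant human CLK4 phosphorylating RS repeat peptide at 1 µM ATP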
# Dual specificity protein kinase CLK4 (Homo sapiens), sequence (Q9HAZ1 whole entry, looked up): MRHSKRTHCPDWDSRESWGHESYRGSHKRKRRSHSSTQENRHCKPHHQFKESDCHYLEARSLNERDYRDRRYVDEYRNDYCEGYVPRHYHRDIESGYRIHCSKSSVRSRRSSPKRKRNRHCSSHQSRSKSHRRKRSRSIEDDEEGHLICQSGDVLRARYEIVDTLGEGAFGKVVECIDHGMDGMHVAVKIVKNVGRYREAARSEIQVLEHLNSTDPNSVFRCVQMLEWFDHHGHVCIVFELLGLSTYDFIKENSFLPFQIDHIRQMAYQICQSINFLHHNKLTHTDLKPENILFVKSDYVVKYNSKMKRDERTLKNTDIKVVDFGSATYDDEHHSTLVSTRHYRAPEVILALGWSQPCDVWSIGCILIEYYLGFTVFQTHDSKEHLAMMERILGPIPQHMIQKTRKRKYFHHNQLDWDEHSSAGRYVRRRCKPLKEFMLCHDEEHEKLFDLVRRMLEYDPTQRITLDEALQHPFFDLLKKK
# Method in brief: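 Recombinant Clk4 (6.25 nM) phosphorylated 100 uM RS repeat peptide with 1 uM ATP in 25 mM Tris pH 7.5, 10 mM MgCl2, 0.5 mM EGTA, 2.5 mM DTT, 0.01% Triton X-100 for 1 h. ADP was detected by Transcreener ADP2 competitive fluorescence polarization after 30 min at room temperature.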
# [8] = target: Ubiquitin carboxyl-terminal hydrolase 1 (Homo sapiens) (UniProt O94782); experiment: Inhibitors of USP1/UAF1: Pilot qHTS (AID 504865); conditions: purified USP1/UAF1, Ub-rhodamine cleavage fluorescence; series mostly up to 54.9 µM;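 further: rhodamine fluorescence freed from ubiquitin-rhodamine substrate followed over time; top concentration of the series differs between compounds; nearly all actives have a fitted effect of over 35% in size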
# Ubiquitin carboxyl-terminal hydrolase 1 (Homo sapiens), sequence (O94782 whole entry, looked up): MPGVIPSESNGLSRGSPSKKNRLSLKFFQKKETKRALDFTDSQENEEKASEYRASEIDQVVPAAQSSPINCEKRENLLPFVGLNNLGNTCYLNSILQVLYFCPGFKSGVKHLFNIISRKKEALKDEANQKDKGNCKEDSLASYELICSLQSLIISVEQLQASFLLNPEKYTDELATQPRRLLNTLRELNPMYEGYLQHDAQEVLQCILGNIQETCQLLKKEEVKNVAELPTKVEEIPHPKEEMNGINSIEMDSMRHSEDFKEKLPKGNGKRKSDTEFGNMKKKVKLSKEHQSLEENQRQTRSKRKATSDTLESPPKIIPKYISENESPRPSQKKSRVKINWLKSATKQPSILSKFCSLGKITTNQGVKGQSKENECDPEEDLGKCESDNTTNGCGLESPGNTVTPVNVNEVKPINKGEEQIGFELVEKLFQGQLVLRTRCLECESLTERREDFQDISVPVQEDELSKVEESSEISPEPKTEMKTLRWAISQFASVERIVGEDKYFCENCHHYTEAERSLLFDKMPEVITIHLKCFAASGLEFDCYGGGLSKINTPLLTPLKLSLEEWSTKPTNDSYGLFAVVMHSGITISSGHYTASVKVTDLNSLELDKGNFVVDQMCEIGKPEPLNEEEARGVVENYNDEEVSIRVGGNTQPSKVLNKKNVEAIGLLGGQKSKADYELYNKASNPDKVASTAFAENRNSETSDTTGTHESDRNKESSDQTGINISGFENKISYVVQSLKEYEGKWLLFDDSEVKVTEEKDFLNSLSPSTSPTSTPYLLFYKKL
# Method in brief: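 USP1/UAF1 complex at 1 nM preincubated 15 min at room temperature with compound, then Ub-Rho substrate added at 150 nM final. Fluorescence (480/540 nm) read kinetically in 50 mM HEPES pH 7.8, 0.5 mM EDTA, 1 mM TCEP, 0.1 mg/ml BSA, 0.01% Tween-20.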
# [9] = target: Cytochrome P450 1A2 (Homo sapiens) (UniProt P05177); experiment: p450-cyp1a2 (AID 410; calls by dose curve; further: potency means the concentration at half of the fitted maximal effect); conditions: recombinant CYP1A2, luciferin-ME demethylation, luminescence; series mostly up to 57 µM
# Cytochrome P450 1A2 (Homo sapiens), sequence (P05177 whole entry, looked up): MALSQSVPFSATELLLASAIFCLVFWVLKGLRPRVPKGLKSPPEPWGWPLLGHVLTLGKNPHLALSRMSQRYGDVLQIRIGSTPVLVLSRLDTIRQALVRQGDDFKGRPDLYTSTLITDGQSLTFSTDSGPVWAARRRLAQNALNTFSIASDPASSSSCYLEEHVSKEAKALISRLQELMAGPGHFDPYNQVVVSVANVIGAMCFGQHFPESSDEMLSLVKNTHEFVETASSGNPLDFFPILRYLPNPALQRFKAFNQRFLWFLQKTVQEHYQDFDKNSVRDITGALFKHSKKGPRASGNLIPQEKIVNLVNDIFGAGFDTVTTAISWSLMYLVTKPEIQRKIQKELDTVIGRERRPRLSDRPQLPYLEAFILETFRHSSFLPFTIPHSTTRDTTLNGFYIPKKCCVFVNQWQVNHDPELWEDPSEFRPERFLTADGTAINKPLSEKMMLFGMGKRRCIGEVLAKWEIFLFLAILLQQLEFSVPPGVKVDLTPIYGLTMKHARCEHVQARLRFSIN
# Method in brief: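 20nM CYP1A2, 100uM Luciferin-ME (=Km), 100mM KPO4; cpd 10 min RT; +NADPH regen, 60 min RT; stop/detect 20 min; luminescence. Normalized to furafylline 57 uM = full inhibition.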
# [10] = NFAT Signaling Pathway (AID 444; active means well fitted curve in either direction with a large enough effect, not every such curve was filed as active;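 further: carbachol stimulus at about its EC50 of 1 µM final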); conditions: Jurkat NFAT-bla M1, carbachol, beta-lactamase ratio, 5 h; at 7.69 µM (top of the series) unless noted
# Method in brief: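 Jurkat cells with NFAT-driven β-lactamase reporter and co-expressed M1 receptor, stimulated with carbachol (final 1 uM, ~EC50), compound titration, 5 h at 37 °C. CCF4 loaded 1 h at RT; 460/530 nm ratio gave %activity and AC50.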
# [11] = Stat Signaling Pathway (AID 446; active means well fitted curve in either direction with a large enough effect, not every such curve was filed as active;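 further: ME-180 cervical cancer cells given 40 pM IL-6 alongside compound; SIE-controlled beta-lactamase reporter measured as 460/530 nm FRET emission ratio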); conditions: ME-180 (cervical carcinoma) SIE beta-lactamase reporter, IL-6 stimulated, 5 h; series mostly up to 7.69 µM
# Method in brief: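 Overnight-plated ME-180 cells bearing a STAT Inducible Element beta-lactamase reporter; 5 h co-exposure to compound and 40 pM IL-6; values normalized to 300 pM IL-6 and 125 nM JAK inhibitor controls.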
# [12] = target: Cytochrome P450 3A4 (Homo sapiens) (UniProt P08684); experiment: qHTS Assay for Activators of Cytochrome P450 3A4 (AID 885); conditions: recombinant CYP3A4, Luciferin-PPXE luminescence, 60 min; series mostly up to 57.1 µM; further: nearly all actives have a fitted effect of over 65% in size
# Cytochrome P450 3A4 (Homo sapiens), sequence (P08684 whole entry, looked up): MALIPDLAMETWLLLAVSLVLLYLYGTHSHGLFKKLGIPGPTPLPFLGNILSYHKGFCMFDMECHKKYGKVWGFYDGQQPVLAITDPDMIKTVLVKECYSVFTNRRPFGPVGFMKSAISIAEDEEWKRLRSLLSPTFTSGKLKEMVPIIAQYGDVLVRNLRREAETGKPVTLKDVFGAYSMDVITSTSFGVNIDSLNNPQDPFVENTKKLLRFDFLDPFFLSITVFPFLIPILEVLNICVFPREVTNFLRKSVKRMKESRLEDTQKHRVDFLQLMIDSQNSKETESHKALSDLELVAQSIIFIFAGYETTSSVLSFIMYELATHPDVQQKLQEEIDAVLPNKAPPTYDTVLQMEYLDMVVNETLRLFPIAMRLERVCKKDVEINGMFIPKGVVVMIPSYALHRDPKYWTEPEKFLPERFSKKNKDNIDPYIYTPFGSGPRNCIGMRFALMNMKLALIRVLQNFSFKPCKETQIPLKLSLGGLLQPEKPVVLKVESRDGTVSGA
# Method in brief: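 Using 20nM recombinant human CYP3A4 in potassium phosphate (200mM), substrate Luciferin-PPXE at 25uM, luminescent luciferin detection followed a 60-min RT NADPH reaction; data scaled to 57 uM ketoconazole.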
# [13] = target: Cytochrome P450 2C19 (Homo sapiens) (UniProt P33261); experiment: qHTS Assay for Inhibitors and Substrates of Cytochrome P450 2C19 (AID 899); conditions: recombinant CYP2C19, luciferin-H EGE luminescence; series mostly up to 57.1 µM; further: potency means the concentration at half of the fitted maximal effect; nearly all actives have a fitted effect of over 60% in size
# Method in brief: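 5 nM human CYP2C19 with 10uM Luciferin-H EGE (at KM) in 50mM KPO4, compound preincubated 10 min at 37C, then NADPH regeneration for 60 min at 37C. Luciferin read by luminescence after detection reagent; normalized to 57uM ketoconazole as full inhibition.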
# [14] = target: Glutathione peroxidase 1 (Homo sapiens) (UniProt P07203); experiment: Primary qHTS Assay for Inhibitors of Recombinant Selenoprotein Glutathione Peroxidase 1 (GPX1) (AID 1845191); conditions: recombinant GPX1, GR-coupled NADPH fluorescence, 15 min; series mostly up to 48.8 µM; further: nearly all actives have a fitted effect of over 65% in size
# Glutathione peroxidase 1 (Homo sapiens), sequence (P07203 whole entry, looked up): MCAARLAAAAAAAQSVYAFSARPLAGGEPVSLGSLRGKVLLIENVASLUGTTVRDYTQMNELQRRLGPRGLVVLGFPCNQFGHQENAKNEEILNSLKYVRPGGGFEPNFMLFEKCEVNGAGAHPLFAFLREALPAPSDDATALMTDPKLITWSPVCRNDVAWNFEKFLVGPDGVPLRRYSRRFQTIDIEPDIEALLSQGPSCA
# Method in brief: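 GR-coupled readout: NADPH consumption tracked by fluorescence, ex 340/em 450 nm, at t=0 and after 15 min at RT. Final mix 10 nM GPX1, 1 mM GSH, 0.5 mM CHP, 0.5 mM NADPH, 100 nM GR, 0.01% BSA, following 30 min enzyme–compound preincubation.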
compound,measurement,setting,value
COc1ccc2[nH]cc(CCNc3nc(-c4c(C)noc4C)nc4ccccc34)c2c1,Potency,[1],> 2.29 µM
same,"activity change, negative = inhibition",[2],-24.6%
same,Potency,[3],> 46 µM
same,Potency,[4],> 46 µM
same,Potency,[5],inactive
same,Potency,[6],inactive
same,Potency,[7],inactive
same,Potency,[8],inactive
COc1cccc(Cn2c(=O)cnc3cnc(N(C)C)nc32)c1,Potency,[1],> 11.4 µM
same,"activity change, negative = inhibition",[2],-10.4%
same,Potency,[9],6.31 µM (active)
same,"activity change, negative = inhibition",[10],-0.24%
same,outcome,[11],inactive
same,Potency,[3],> 9.22 µM
same,Potency,[4],> 46 µM
same,Potency,[5],inactive
same,outcome,[12],inactive
same,Potency,[13],2.51 µM (active)
same,Potency,[7],inactive
same,Potency,[8],inactive
c1ccc(Nc2nc(-c3ccoc3)nc3ccccc23)cc1,"activity change, negative = inhibition",[2],0.696%
same,Potency,[9],0.2 µM (active)
same,"activity change, negative = inhibition",[10],2.6%
same,outcome,[11],inactive
same,Potency,[3],> 46 µM
same,Potency,[5],inactive
same,outcome,[12],inactive
same,Potency,[7],7.94 µM (active)
Cc1nc2cnc(N3CCOCC3)nc2n(CCc2ccccc2)c1=O,Potency,[1],> 11.4 µM
same,"activity change, negative = inhibition",[2],3.7%
same,"activity change, negative = inhibition",[10],15.3%
same,outcome,[11],inactive
same,Potency,[3],> 9.22 µM
same,Potency,[5],inactive
same,Potency,[7],inactive
same,Potency,[8],inactive
O=C(Cn1ncc2c1-c1ccccc1OC2)N1CCN(c2ccccc2)CC1,Potency,[14],inactive
Cc1nc2c(C#N)c[nH]n2c(=O)c1C(C)C,Potency,[14],inactive
COc1cc2oc(-c3ccccc3)cc(=O)c2c(OC)c1OC,Potency,[14],inactive
Cc1ccc(C(=O)/C=C/c2ccccc2)s1,Potency,[14],inactive
CC(=O)CCC1C(=O)N(c2ccccc2)N(c2ccccc2)C1=O,Potency,[14],inactive
Oc1c(Br)cc(Br)cc1CNC1CCC(O)CC1 (stereo unspecified),Potency,[14],inactive
COC(=O)CCSC/C=C(\C)CCn1cc(CCc2ccc(-c3ccccc3)cc2)nn1,Potency,[14],inactive
C[C@]12C=CC(=O)C=C1CC[C@@H]1[C@@H]2[C@@H](O)C[C@@]2(C)[C@H]1CC[C@]2(O)C(=O)COC(=O)c1cccc(S(=O)(=O)O)c1,Potency,[14],inactive
CC(C)c1c(-c2cnn(C(C)(C)C)c2)nc2c(C#N)c[nH]n2c1=O,Potency,[14],inactive
O=c1cc(N2CCOCC2)oc2c1ccc1ccccc12,Potency,[14],inactive
Cc1ccc(Nc2ncc(C(=O)N3CCN(c4ccc(F)cc4)CC3)c3ccccc23)cc1Cl,Potency,[14],inactive
NCc1ccc(Oc2ccccc2)cc1,Potency,[14],inactive
COC(=O)N(C)Cc1cccc(N2CCN(C(c3ccccc3)c3ccccc3)CC2)c1,Potency,[14],inactive
CC[C@@]1(O)CC2CN(CCc3c([nH]c4ccccc34)[C@](C(=O)OC)(c3cc4c(cc3OC)N(C)C3[C@@](O)(C(N)=O)[C@H](O)[C@]5(CC)C=CCN6CC[C@@]43[C@@H]65)C2)C1 (stereo partly specified),Potency,[14],inactive
N#Cc1ncccn1,Potency,[14],inactive
CC(C)C(=O)SCCCCCCC(=O)Nc1nc(-c2ccccc2)cs1,Potency,[14],inactive
CS(=O)(=O)n1cc2c(n1)CN([C@H]1CO[C@H](c3cc(F)ccc3F)[C@@H](N)C1)C2,Potency,[14],inactive
CN(C)c1ccc(C(=O)NCCCCCC(=O)NO)cc1,Potency,[14],inactive
CCC(Sc1nnc2c(n1)[nH]c1ccccc12)C(=O)N1c2ccccc2Sc2ccccc21 (stereo unspecified),Potency,[14],inactive
C=CC[N@@+]12CC[C@]34c5ccccc5N5/C=C6\C7N(/C=C(\C53)[C@@H](C[C@@H]41)/C(=C/CO)C2)c1ccccc1[C@@]71CC[N@@+]2(CC=C)C/C(=C\CO)[C@@H]6C[C@@H]12 (stereo partly specified),Potency,[14],inactive
